Source: PubChem (Broad Institute)
MITF inhib: blocks MITF activity | TRPM1 promoter luciferase, luminescence, 24 h | inhibition, % (no concentration beside the values) | 37,000 compounds, 0.28% hits; in the data active = inhibition above about 85%; inconclusive = no clear call, values can overlap the other calls; inactive = below about 68%;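 note: human melanocyte line stably carrying TRPM1 promoter luciferase reporter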
Shh pathway inh: Sonic Hedgehog pathway inhibition; Shh-LIGHT2 Gli-luciferase reporter, 30 h; inhibition, % (test concentration not listed); 22,000 compounds, 2.1% hits;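 active = mean inhibition across valid replicates above about 65%, limit read from the data; inconclusive = mean under the limit, yet half or more replicates past it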;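 note: pathway switched on by Shh-conditioned medium diluted 1 in 25 in low serum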
NOMO-1 viab: STK33 inhibitor candidate reducing NOMO-1 cell viability | NOMO-1 AML viability, CellTiter-Glo luminescence, 72 h | inhibition, % (test concentration not listed) | 37,000 compounds, 7.5% hits; in the data active = inhibition above about 80%; inconclusive = no clear call, values can overlap the other calls
Starred values were filed as active, the others as inactive; ? = inconclusive; . = not tested or not shown. In the library only some 7.8% were active in any assay of this set; here they are far more common.

SMILES	MITF inhib	Shh pathway inh	NOMO-1 viab
C[C@H]1CN([C@@H](C)CO)C(=O)c2cccc(NS(=O)(=O)c3ccc(Cl)cc3)c2O[C@H]1CN(C)Cc1ccc(C(=O)Nc2ccccc2N)cc1	2.8	.	117.7*
C[C@H]1CN([C@@H](C)CO)C(=O)Cc2cc(NC(=O)Nc3ccccc3)ccc2O[C@@H]1CN(C)Cc1ccc(Oc2ccccc2)cc1	2.0	14.0	58.3
COc1ccccc1NC(=O)NCCc1ccncc1	-9.1	.	18.8
C[C@H](CO)N1C[C@H](C)[C@H](CN(C)S(=O)(=O)c2cccs2)Oc2c(NC(=O)c3ccc(-c4nccs4)cc3)cccc2C1=O	45.3	92.0*	58.4
CS/C(NC1CCCCC1)=C(/C#N)S(=O)(=O)c1ccc(Cl)cc1	4.4	20.5	37.8
CCOC(=O)c1c(NC(=O)c2nn(CC)cc2Br)c(C#N)nn1-c1ccccc1	6.5	.	8.7
COc1ccc(NC(=O)CSc2ncccn2)cc1Cl	-34.5	.	20.8
C[C@@H]1CN([C@H](C)CO)C(=O)c2cc(NC(=O)Nc3ccc(C(F)(F)F)cc3)ccc2O[C@H]1CN(C)Cc1ccncc1	-11.3	.	-6.3
COc1ccc(/C=C2/SC(=S)N(C)C2=O)cc1	-7.8	.	-15.0
Cc1cc(C)nc(SCC(=O)Nc2cc([N+](=O)[O-])ccc2C)n1	19.4	.	11.2
O=C(c1ccc(Oc2ccccc2)cc1)c1coc2ccc(O)cc12	63.3	-49.1	139.3*
COc1ccc(C(=O)Nc2ccc3nc(SCC(=O)N4CCOCC4)sc3c2)cc1OC	12.0	.	33.3
CC(NC(=O)c1ccccc1NC(=O)C1COc2ccccc2O1)c1ccccc1 (stereo unspecified)	-31.3	.	26.6
Cc1ccc(N(C(C)C(=O)Nc2ccccc2Br)S(C)(=O)=O)cc1C (stereo unspecified)	-6.1	.	20.4
O=C(Cn1cnc2ccccc2c1=O)Nc1ccc2c(c1)oc1ccccc12	-10.1	.	24.9
C[C@@H]1CCCCO[C@@H](CN(C)Cc2ccc(C(F)(F)F)cc2)[C@@H](C)CN([C@H](C)CO)C(=O)c2cc(NS(=O)(=O)c3cccs3)ccc2O1	51.4	?	110.3*
O=C(Nc1ccc(Cl)cc1)c1ccccc1NS(=O)(=O)c1cccc2cccnc12	53.3	.	12.6
C=C1C(=O)O[C@@H]2/C=C(\C)[C@H](OC(C)=O)C/C=C(/C)C[C@@H](OC(=O)/C(=C/CO)CO)C12 (stereo partly specified)	-0.6	?	107.8*
CCn1c(SCC(=O)Nc2ccc(Cl)c(Cl)c2)nnc1-c1cccnc1	4.0	.	-10.4
N#Cc1c(NC(=O)CSc2n[nH]c(-c3ccc(Cl)cc3Cl)n2)sc2c1CCCC2	-8.8	.	-15.3
C=C1C(=O)O[C@@H]2C=C(C)[C@@H]3CC[C@@](C)(O)[C@@H]3C[C@H]12	-0.7	9.9	37.9
CC(=O)NC(c1ccccc1)c1ccccc1	-6.4	-38.2	27.1
Cc1ccccc1-c1nc2cc(NC(=O)COc3ccc(Br)cc3)ccc2o1	-59.2	.	-2.1
C[C@@H]1CN([C@@H](C)CO)C(=O)c2cccc(NC(=O)C3CC3)c2O[C@H]1CN(C)Cc1ccc(C(=O)Nc2ccccc2N)cc1	17.5	.	73.0
COc1ccc(NC(=O)Nc2ccc3c(c2)C(=O)N([C@H](C)CO)C[C@H](C)[C@H](CN(C)Cc2ccc4c(c2)OCO4)O3)cc1	8.2	.	97.2*
SMILES	MITF inhib	Shh pathway inh	NOMO-1 viab
C[C@@H]1CN([C@H](C)CO)C(=O)Cc2cc(NC(=O)Cc3cn(C)c4ccccc34)ccc2O[C@H]1CN(C)Cc1ccc(Cl)c(Cl)c1	31.8	-9.0	114.9*
Cc1noc(C)c1S(=O)(=O)Nc1cccc2c1O[C@H](CN(C)Cc1ccc(C(=O)O)cc1)[C@@H](C)CN([C@H](C)CO)C2=O	-0.4	-19.9	-6.1
C[C@@H]1CN([C@@H](C)CO)C(=O)Cc2cc(NC(=O)Cc3cn(C)c4ccccc34)ccc2O[C@@H]1CN(C)Cc1ccc(-c2ccccc2)cc1	21.9	13.8	40.1
C[C@@H]1CN([C@H](C)CO)C(=O)c2cccc(NC(=O)NC3CCCCC3)c2O[C@H]1CN(C)Cc1ccc(Oc2ccccc2)cc1	73.3	-34.7	114.2*
C[C@@H]1CN([C@H](C)CO)C(=O)c2cccc(NC(=O)NC3CCCCC3)c2O[C@@H]1CN(C)Cc1ccc(C(F)(F)F)cc1	-5.2	-21.5	29.1
Cc1ccc(S(=O)(=O)Nc2ccc3c(c2)C(=O)N([C@H](C)CO)C[C@H](C)[C@H](CN(C)C(=O)Nc2ccc(C(F)(F)F)cc2)OCCCC[C@@H](C)O3)cc1	22.2	37.7	114.3*
COc1ccc(NC(=O)Cn2nc(C)c([N+](=O)[O-])c2C)c(OC)c1	-6.4	.	31.2
COc1ccc(NC(=S)N2CCN(Cc3c(C)nn(C)c3C)CC2)cc1OC	-4.7	.	-7.3
Cc1cc(C)c(OCC(=O)Nc2c[nH]c(=O)[nH]c2=O)cc1C	-7.4	.	-3.0
COc1ccc(S(=O)(=O)Nc2ccc3c(c2)C(=O)N([C@@H](C)CO)C[C@H](C)[C@H](CN(C)Cc2ccc(Oc4ccccc4)cc2)O3)cc1	46.7	40.2	122.8*
COc1ccc(N=Cc2c(O)ccc3oc4c(c23)CCCC4)cc1	9.6	0.0	99.3*
O=C1c2ccccc2O[C@@H](c2ccc(Cl)cc2)[C@@H]1O	-3.0	-35.1	113.7*
CSc1sc(C(=O)NN)cc1S(=O)(=O)C(C)C	4.1	-29.8	49.8
N#CC1=C(N)C(C#N)(C#N)C(c2ccccc2)C2=C1CCCC2 (stereo unspecified)	-3.4	15.8	87.9*
COc1c(C)c(OCC=C(C)C)cc(CO)c1CO	-4.7	-18.1	16.6
COc1ccc(NC(=O)Nc2cccc3c2O[C@@H](CN(C)Cc2ccc(C(F)(F)F)cc2)[C@H](C)CN([C@@H](C)CO)C3=O)cc1	36.9	20.1	98.2*
COc1ccc(NC(=O)Nc2ccc3c(c2)CC(=O)N([C@H](C)CO)C[C@@H](C)[C@@H](CN(C)S(=O)(=O)c2ccc(OC)cc2)O3)cc1	12.3	12.8	-14.0
COc1ccccc1NC(=O)c1ccc(OCC(=O)Nc2cc(Cl)cc(Cl)c2)cc1	22.1	.	85.7*
CC(=O)Nc1ccc(S(=O)(=O)NC2(C(F)(F)F)C(=O)N(C3CCCCC3)C(C)=C2C(C)=O)cc1 (stereo unspecified)	-14.1	.	8.3
O=C(CSc1nc2sc3c(c2c(=O)n1C1CCCCC1)CCCC3)Nc1ccccc1	-10.3	.	6.3
COc1ccccc1NC(=O)CNC(=O)c1ccc(OC)c(OC)c1	-10.7	.	2.1
C[C@@H]1CN([C@@H](C)CO)C(=O)c2cc(N(C)C)ccc2O[C@H]1CN(C)Cc1ccc(C(=O)Nc2ccccc2N)cc1	44.7	.	109.7*
O=C(O)c1ccc(Oc2ccccc2)cc1	-9.6	-22.4	-9.5
C[C@@H]1CN([C@@H](C)CO)C(=O)c2cc(NC(=O)Nc3ccc4c(c3)OCO4)ccc2O[C@@H]1CN(C)C(=O)Nc1ccc(C(F)(F)F)cc1	32.8	-16.2	93.4*
Cc1ccc(NC(=O)CCn2cnc3ccccc3c2=O)cc1C	-66.5	.	4.2
CC1(C)Cc2c(sc3c2c2ncnn2c2nnc(SCC(=O)NCc4ccccc4)n32)CO1	12.6	.	19.5
NNC(=O)c1cc2c(s1)-c1ccccc1CC2	-5.1	-63.6	42.4
CC(C)=CCc1c(O)c(CC=C(C)C)c2c(c1O)C(=O)CC(c1ccc(O)cc1O)O2 (stereo unspecified)	16.0	-1.6	116.4*
